Rows were chosen to be rich in hits. Some 1.2% of all compounds tested hit in one or more screens of this group.
RGS8-Gao reg – RGS8-Galphao binding modulators, primary screen, biochemical, multiplexed bead flow cytometry. 220,000 compounds, 0.34% hits. actives lie on both sides. response (percent of control binding), % at 10 µM. Guanine nucleotide-binding protein G(o) subunit alpha (Homo sapiens), P09471; in the data active = response below about 60% or above about 140%; inactive = in between;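 also: Galphao activated as the GDP aluminium fluoride complex binding bead-coupled RGS8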
Target sequence (P09471 whole entry, looked up): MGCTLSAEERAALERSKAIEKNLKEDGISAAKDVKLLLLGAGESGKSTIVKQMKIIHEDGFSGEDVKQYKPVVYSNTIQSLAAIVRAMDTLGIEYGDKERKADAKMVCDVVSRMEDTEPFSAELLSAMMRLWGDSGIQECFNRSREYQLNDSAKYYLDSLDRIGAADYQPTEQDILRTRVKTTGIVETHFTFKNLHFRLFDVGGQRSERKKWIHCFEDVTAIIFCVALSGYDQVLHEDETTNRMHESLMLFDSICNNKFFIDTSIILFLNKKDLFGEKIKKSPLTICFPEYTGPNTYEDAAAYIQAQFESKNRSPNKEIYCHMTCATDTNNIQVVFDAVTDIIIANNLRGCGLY
RGS4-Gao reg – modulators of RGS4 binding to Galphao, primary screen, biochemical, multiplexed bead flow cytometry; Guanine nucleotide-binding protein G(o) subunit alpha (Homo sapiens), P09471; actives lie on both sides; binding response (% of control), % at 10 µM; 220,000 compounds, 0.33% hits; AID 1415, 2008; in the data active = binding response below about 49% or above about 150%; inactive = in between;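 also: fluorescent Galphao activated with aluminum fluoride binding bead-coupled RGS4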
Avidin bead fluor – green autofluorescence of compounds with avidin beads – biophysical, 488/530 nm, flow cytometry, artefact control, profiling panel. 220,000 compounds, 0.38% hits. AID 1775, 2009. compound fluorescence 488/530 nm; hits give high values. fluorescence (KMESF) at 10 µM; in the data active = fluorescence above about 47
GSH bead fluor – compound fluorescence on glutathione beads, profiling panel, artefact control, biophysical, 488/530 nm, flow cytometry. AID 1776, 2009. GSH beads flow cytometry, compound fluorescence 488/530 nm; hits give high values. fluorescence (KMESF) at 10 µM. 190,000 compounds, 0.25% hits; in the data active = fluorescence above about 89;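 also: glutathione beads carrying GST-tagged Bcl family fusion proteins plus one bare bead set; values are compound well signal with DMSO vehicle wells as background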
RGS16-Gao – modulators of RGS16 binding to Galphao, primary screen, biochemical, human proteins, multiplexed bead flow cytometry. bead-based flow cytometry RGS16-Galphao binding, fluorescence; actives lie on both sides. AID 1441, 2008. Regulator of G-protein signaling 16 (Homo sapiens) + Guanine nucleotide-binding protein …. 220,000 compounds, 0.38% hits. binding response (% of control), % at 10 µM; call rule not given here;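 also: Galphao activated by GDP with aluminum fluoride before binding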
RGS7-Gao – RGS7-Galphao binding modulators, primary screen, biochemical, multiplexed bead flow cytometry | binding response (% of control), % at 10 µM | AID 1439, 2008 | 220,000 compounds, 0.35% hits | actives lie on both sides; in the data active = binding response below about 49% or above about 150%; inconclusive = no clear call, values can overlap the other calls; inactive = in between;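 also: fluorescent Galphao held in activated GDP-AlF4 state binding bead-coupled RGS7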
* = called active by the depositor; i = inactive; u = inconclusive; x = no result shown; + = active, no number; ! = repeats disagree; [ ] = dose if it differs, or a comment.

SMILES	RGS8-Gao reg	RGS4-Gao reg	Avidin bead fluor	GSH bead fluor	RGS16-Gao	RGS7-Gao
CCC(CC)NC(=O)COC(=O)c1cccc(C)c1O	84.4	95.0	4	262*	52.7	93.8
O=C(c1ccc(Cn2cc(Br)cn2)o1)N1N=C(C(F)F)CC1(O)C(F)F (stereo not given)	111.2	150.4*[activator]	66*	39	145.2	145.2
CCOC(=O)c1sc(NC(=O)CSc2nc(C)cc(C)n2)c(C#N)c1C	101.7	106.4	49*	13	104.6	108.0
COc1ccccc1NC(=O)NCCC1=CCCCC1	101.2	98.0	3	10	99.8	99.6
Cn1c(=O)c2c(nc(NCCCO)n2CCc2ccccc2)n(C)c1=O	103.6	101.6	50*	20	104.7	104.9
COc1ccc(NC(=O)CS(=O)(=O)c2cn(CC(=O)N3CCOCC3)c3ccccc23)cc1	100.0	98.2	9	25	95.6	91.5
CCOC(=O)c1cn(CC2CC2)c2cc(F)c(F)cc2c1=O	102.3	109.5	54*	26	111.7	148.0
CC(=O)N1CCC(C(=O)Nc2ccccc2)(N(Cc2ccccc2)C(=O)c2cccnc2)CC1	103.6	102.3	8	267*	106.1	100.0
CCn1cc(C(=O)N2CCN(c3ccccc3F)CC2)c(=O)c2ccc(C)nc21	130.0	140.6	6	17	139.6	141.7
CCOC(=O)c1c(NC(=O)COC)sc(C)c1C	109.1	110.5	6	126*	109.1	107.5
CCOC(=O)/C(C#N)=C(\O)c1ccc(NC(=O)c2ccc([N+](=O)[O-])cc2)cc1	107.3	127.1	59*	x	132.2	u
COC1=C(OC)c2ccccc2C(C(=O)O)N/C1=C(/C)Nc1ccncc1 (stereo not given)	100.8	100.6	9	267*	102.5	102.2
O=c1c2cc(F)ccc2[nH]c(=S)n1CCCN1CCOCC1	102.7	103.3	24	23	102.5	99.8
COc1ccc(N2CCN(C(=O)c3ccccc3Br)CC2)c([N+](=O)[O-])c1	101.1	99.2	9	21	101.4	u
CN1CCN(C(=O)c2ccc(-n3cccn3)nc2)CC1	101.0	101.9	21	12	105.2	99.4
Cc1ccc([N+](=O)[O-])c(C(=O)N/N=C/c2cccs2)c1	101.8	101.1	8	x	100.9	u
C/C(=N\NC(=O)c1ccccn1)c1ccc(C(=O)O)s1	121.6	110.1	10	17	166.8	109.2
CCOC(=O)c1ccc(-n2c(O)c(/C=N/NC(=O)C3COc4ccccc4O3)c3ccccc3c2=O)cc1 (stereo not given)	107.8	106.7	6	14	122.7	107.2
CNC(=O)CC12CC3CC(CC(C3)C1)C2	102.8	98.5	6	261*	108.2	100.5
Cn1nnnc1SCC1=C(C(=O)O)N2C(=O)[C@@H](NC(=O)[C@H](O)c3ccccc3)[C@H]2SC1	x	x	x	16	x	x
N/C(=N\OC(=O)c1cccs1)c1ccccc1	102.1	116.1	51*	5	85.2	148.5
CCOC(=O)C1=C(c2ccccc2)N(C)C(=O)NC1c1ccc(OC(F)F)c(OC)c1 (stereo not given)	99.7	103.6	56*	13	106.6	123.2
CC(C)NC(=O)CSCc1c(F)cccc1Cl	98.3	93.7	5	121*	95.7	97.9
CS(=O)(=O)N1CCN(c2cnn(-c3ccccc3)c(=O)c2Cl)CC1	99.4	106.0	90*	62	109.3	141.8
Cc1cc(C(F)F)nn1CC(=O)NC1C(=O)N2C(C(=O)O)=C(CSc3nnnn3C)CSC12 (stereo not given)	96.7	112.8	58*	64	100.7	131.7
C=C(C)CNC(=S)NNC(=O)c1ccc(Br)cc1	103.3	102.1	15	18	96.1	103.9
CC1=C(C(N)=O)C(c2cccs2)n2nc(-c3cccc(Cl)c3)nc2N1 (stereo not given)	101.5	99.4	27	25	106.1	100.9
